What was measured:
Test in all cases: yeast three-hybrid, YBZ-1, SC-Leu-His + 0.5 mM 3-AT, 4 days
Conditions in all cases: tags: N-Gal4 AD-HA kept; label: inside an RPR1-promoter hybrid RNA with tandem MS2 sites; ssRNA
PUM1 PUF domain R2-LPC = PUM1 PUF domain R2-LPC (Homo sapiens, UniProt Q14671 828-1176, N899L;Y900P;Q903C)
How it was run: (§1)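 Repeat regions from input (SC-Leu) and selection (SC-Leu-His + 0.5 mM 3-AT) plates were PCR-amplified and Illumina-sequenced after four days of growth. The cells were strain YBZ-1 with a LexA–MS2 coat fusion and a HIS3 reporter, co-expressing Pumilio-1 PUF domain libraries and matching RNA elements from a centromeric plasmid. The interaction score is the log change in variant frequency from input to selection, taken in log2 with a pseudocount of 1 for absent variants.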

PUM1 PUF domain R2-KVA = PUM1 PUF domain R2-KVA (Homo sapiens, UniProt Q14671 828-1176, N899K;Y900V;Q903A)
How it was run: as §1

PUM1 PUF domain R3-DWV = PUM1 PUF domain R3-DWV (Homo sapiens, UniProt Q14671 828-1176, C935D;R936W;Q939V)
How it was run: as §1

PUM1 PUF domain R3-YYR = PUM1 PUF domain R3-YYR (Homo sapiens, UniProt Q14671 828-1176, C935Y;R936Y;Q939R)
How it was run: as §1

PUM1 PUF domain R2-NYP = PUM1 PUF domain R2-NYP (Homo sapiens, UniProt Q14671 828-1176, Q903P)
How it was run: as §1

PUM1 PUF domain R3-GCK = PUM1 PUF domain R3-GCK (Homo sapiens, UniProt Q14671 828-1176, C935G;R936C;Q939K)
How it was run: as §1

PUM1 PUF domain R1-NFS = PUM1 PUF domain R1-NFS (Homo sapiens, UniProt Q14671 828-1176, S863N;R864F;Q867S)
How it was run: as §1

PUM1 PUF domain R8-MYF = PUM1 PUF domain R8-MYF (Homo sapiens, UniProt Q14671 828-1176, N1122M;Q1126F)
How it was run: as §1

PUM1 PUF domain R5-SQA = PUM1 PUF domain R5-SQA (Homo sapiens, UniProt Q14671 828-1176, C1007S;R1008Q;Q1011A)
How it was run: as §1

PUM1 PUF domain R7-LMF = PUM1 PUF domain R7-LMF (Homo sapiens, UniProt Q14671 828-1176, S1079L;N1080M;E1083F)
How it was run: as §1

Sequence of PUM1 PUF domain R3-DWV (Q14671 828-1176 C935D/R936W/Q939V): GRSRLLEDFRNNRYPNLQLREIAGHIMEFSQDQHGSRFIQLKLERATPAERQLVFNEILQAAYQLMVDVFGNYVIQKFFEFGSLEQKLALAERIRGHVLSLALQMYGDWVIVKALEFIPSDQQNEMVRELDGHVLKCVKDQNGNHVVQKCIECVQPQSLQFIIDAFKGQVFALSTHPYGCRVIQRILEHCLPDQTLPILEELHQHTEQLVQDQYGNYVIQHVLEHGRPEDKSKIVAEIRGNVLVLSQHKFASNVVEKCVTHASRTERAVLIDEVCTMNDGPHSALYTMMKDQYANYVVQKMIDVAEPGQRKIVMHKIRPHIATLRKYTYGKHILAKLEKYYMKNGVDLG
Sequence of PUM1 PUF domain R3-YYR (Q14671 828-1176 C935Y/R936Y/Q939R): as the sequence (Q14671 828-1176 C935D/R936W/Q939V) above, with D108Y, W109Y, V112R counted along it
Sequence of PUM1 PUF domain R3-GCK (Q14671 828-1176 C935G/R936C/Q939K): as the sequence (Q14671 828-1176 C935D/R936W/Q939V) above, with D108G, W109C, V112K counted along it
Sequence of PUM1 PUF domain R7-LMF (Q14671 828-1176 S1079L/N1080M/E1083F): as the sequence (Q14671 828-1176 C935D/R936W/Q939V) above, with D108C, W109R, V112Q, S252L, N253M, E256F counted along it
Sequence of PUM1 PUF domain R2-NYP (Q14671 828-1176 Q903P): as the sequence (Q14671 828-1176 C935D/R936W/Q939V) above, with Q76P, D108C, W109R, V112Q counted along it
Sequence of PUM1 PUF domain R2-KVA (Q14671 828-1176 N899K/Y900V/Q903A): as the sequence (Q14671 828-1176 C935D/R936W/Q939V) above, with N72K, Y73V, Q76A, D108C, W109R, V112Q counted along it
Sequence of PUM1 PUF domain R8-MYF (Q14671 828-1176 N1122M/Q1126F): as the sequence (Q14671 828-1176 C935D/R936W/Q939V) above, with D108C, W109R, V112Q, N295M, Q299F counted along it
Sequence of PUM1 PUF domain R1-NFS (Q14671 828-1176 S863N/R864F/Q867S): as the sequence (Q14671 828-1176 C935D/R936W/Q939V) above, with S36N, R37F, Q40S, D108C, W109R, V112Q counted along it
Sequence of PUM1 PUF domain R2-LPC (Q14671 828-1176 N899L/Y900P/Q903C): as the sequence (Q14671 828-1176 C935D/R936W/Q939V) above, with N72L, Y73P, Q76C, D108C, W109R, V112Q counted along it
Sequence of PUM1 PUF domain R5-SQA (Q14671 828-1176 C1007S/R1008Q/Q1011A): as the sequence (Q14671 828-1176 C935D/R936W/Q939V) above, with D108C, W109R, V112Q, C180S, R181Q, Q184A counted along it

Question: Which binding signal (PUM1 PUF domain R2-LPC) does the source give for “GGCUAGAACUAGUGGAUCCCCCGGCGCCCGGCGGCUCGAGCCCGGGUAAGUGUAAAGAGUCUGCAUGCCGCCGGGCGCCAUGCCUGCAGGUCGACUCUAGAAAACAUG” here?
Answer: 3.13 log2 enrichment (interaction score)

Question: What about the binding signal (PUM1 PUF domain R2-KVA) of the same sequence?
Answer: 3.4 log2 enrichment (interaction score)

Question: How did the binding signal (PUM1 PUF domain R3-DWV) turn out when “GGCUAGAACUAGUGGAUCCCCCGGCGCCCGGCGGCUCGAGCCCGGGUAAGUGUAAAUAGUCUGCAUGCCGCCGGGCGCCAUGCCUGCAGGUCGACUCUAGAAAACAUG” was run?
Answer: 2.15 log2 enrichment (interaction score)

Question: What about the binding signal (PUM1 PUF domain R3-YYR) of the same sequence?
Answer: 3.94 log2 enrichment (interaction score)

Question: And the binding signal (PUM1 PUF domain R2-NYP)?
Answer: 4.08 log2 enrichment (interaction score)

Question: What does the source list for “GGCUAGAACUAGUGGAUCCCCCGGCGCCCGGCGGCUCGAGCCCGGGUAAGUGUAAGUAGUCUGCAUGCCGCCGGGCGCCAUGCCUGCAGGUCGACUCUAGAAAACAUG”?
Answer: binding signal (PUM1 PUF domain R3-DWV): 3.22 log2 enrichment (interaction score); binding signal (PUM1 PUF domain R3-GCK): 2.22 log2 enrichment (interaction score)

Question: Which binding signal (PUM1 PUF domain R3-YYR) does the source give for “GGCUAGAACUAGUGGAUCCCCCGGCGCCCGGCGGCUCGAGCCCGGGUAAGUGUAACUAGUCUGCAUGCCGCCGGGCGCCAUGCCUGCAGGUCGACUCUAGAAAACAUG” here?
Answer: 2.31 log2 enrichment (interaction score)

Question: For “GGCUAGAACUAGUGGAUCCCCCGGCGCCCGGCGGCUCGAGCCCGGGUAAGUGUAAAUUGUCUGCAUGCCGCCGGGCGCCAUGCCUGCAGGUCGACUCUAGAAAACAUG”, which binding signal (PUM1 PUF domain R1-NFS) is on record?
Answer: 7.9 log2 enrichment (interaction score)

Question: “GGCUAGAACUAGUGGAUCCCCCGGCGCCCGGCGGCUCGAGCCCGGGUAAGCGUAAAUAGUCUGCAUGCCGCCGGGCGCCAUGCCUGCAGGUCGACUCUAGAAAACAUG” was tested. Which binding signal (PUM1 PUF domain R8-MYF) did it give?
Answer: 2.53 log2 enrichment (interaction score)

Question: How did the binding signal (PUM1 PUF domain R3-GCK) turn out when “GGCUAGAACUAGUGGAUCCCCCGGCGCCCGGCGGCUCGAGCCCGGGUAAGUGUAAUUAGUCUGCAUGCCGCCGGGCGCCAUGCCUGCAGGUCGACUCUAGAAAACAUG” was run?
Answer: 2.81 log2 enrichment (interaction score)

Question: “GGCUAGAACUAGUGGAUCCCCCGGCGCCCGGCGGCUCGAGCCCGGGUAAGUGUGAAUAGUCUGCAUGCCGCCGGGCGCCAUGCCUGCAGGUCGACUCUAGAAAACAUG” was tested. Which binding signal (PUM1 PUF domain R5-SQA) did it give?
Answer: 3.09 log2 enrichment (interaction score)

Question: For “GGCUAGAACUAGUGGAUCCCCCGGCGCCCGGCGGCUCGAGCCCGGGUAAGUUUAAAUAGUCUGCAUGCCGCCGGGCGCCAUGCCUGCAGGUCGACUCUAGAAAACAUG”, which binding signal (PUM1 PUF domain R7-LMF) is on record?
Answer: 3.84 log2 enrichment (interaction score)
